What all share (details): Compound concentration 20.0 uM
Experiment [1] concerns the target Tyrosine-protein kinase ABL1 (Homo sapiens) (UniProt P00519).
The target of experiment [2] is Bromodomain-containing protein 4 (Homo sapiens) (UniProt O60885).
Experiment [3] deals with Cyclin-dependent kinase 2 (Homo sapiens) (UniProt P24941).
Experiment [4] concerns the target Casein kinase I isoform delta (Homo sapiens) (UniProt P48730).
Experiment [5] concerns the target Glycogen synthase kinase-3 beta (Homo sapiens) (UniProt P49841).
Experiment [6] addresses Mitogen-activated protein kinase 1 (Homo sapiens) (UniProt P28482).
The target in experiment [7] is T1, Aurora kinase A (Homo sapiens) (UniProt O14965).
T1 sequence (whole entry): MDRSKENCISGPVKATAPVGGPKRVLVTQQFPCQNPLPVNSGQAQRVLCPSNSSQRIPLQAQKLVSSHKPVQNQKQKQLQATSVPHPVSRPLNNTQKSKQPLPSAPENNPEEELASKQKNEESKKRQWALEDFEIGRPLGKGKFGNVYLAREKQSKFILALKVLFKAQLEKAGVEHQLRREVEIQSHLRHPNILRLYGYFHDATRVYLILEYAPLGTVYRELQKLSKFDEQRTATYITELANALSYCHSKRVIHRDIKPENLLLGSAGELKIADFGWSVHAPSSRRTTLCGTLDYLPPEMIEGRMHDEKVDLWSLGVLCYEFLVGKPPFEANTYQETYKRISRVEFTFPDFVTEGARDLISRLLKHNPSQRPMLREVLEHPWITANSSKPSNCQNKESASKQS

For experiment [8], the target named is T2, Transcription intermediary factor 1-alpha (Homo sapiens) (UniProt O15164).
T2 sequence (whole entry): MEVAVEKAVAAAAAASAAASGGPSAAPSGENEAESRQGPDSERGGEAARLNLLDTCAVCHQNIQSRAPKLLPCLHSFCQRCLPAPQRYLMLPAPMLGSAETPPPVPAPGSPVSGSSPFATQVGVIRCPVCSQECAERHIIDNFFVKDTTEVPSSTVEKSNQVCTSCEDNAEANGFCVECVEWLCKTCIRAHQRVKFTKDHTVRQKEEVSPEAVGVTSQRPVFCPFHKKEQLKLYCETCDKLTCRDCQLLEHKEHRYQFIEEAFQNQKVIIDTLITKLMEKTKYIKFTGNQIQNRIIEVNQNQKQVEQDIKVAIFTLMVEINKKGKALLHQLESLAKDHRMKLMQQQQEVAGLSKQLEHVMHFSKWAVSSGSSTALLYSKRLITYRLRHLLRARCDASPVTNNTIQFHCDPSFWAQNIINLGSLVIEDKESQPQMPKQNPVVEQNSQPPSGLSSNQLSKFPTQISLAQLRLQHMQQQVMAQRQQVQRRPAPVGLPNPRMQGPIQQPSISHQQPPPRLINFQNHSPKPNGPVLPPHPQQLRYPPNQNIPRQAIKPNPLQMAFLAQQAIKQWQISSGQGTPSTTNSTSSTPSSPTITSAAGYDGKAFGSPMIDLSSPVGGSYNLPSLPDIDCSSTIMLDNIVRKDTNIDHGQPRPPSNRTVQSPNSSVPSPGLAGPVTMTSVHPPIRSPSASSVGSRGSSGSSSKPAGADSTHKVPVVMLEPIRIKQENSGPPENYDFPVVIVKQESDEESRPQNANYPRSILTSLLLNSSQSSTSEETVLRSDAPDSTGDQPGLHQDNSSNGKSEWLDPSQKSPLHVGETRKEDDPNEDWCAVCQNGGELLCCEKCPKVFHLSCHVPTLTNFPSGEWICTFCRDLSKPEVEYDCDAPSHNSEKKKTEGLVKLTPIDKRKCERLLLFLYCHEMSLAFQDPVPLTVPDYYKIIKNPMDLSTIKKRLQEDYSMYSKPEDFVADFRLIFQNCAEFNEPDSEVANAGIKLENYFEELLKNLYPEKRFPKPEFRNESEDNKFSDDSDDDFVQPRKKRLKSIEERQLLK

Non-standard residues stand in square brackets, D forms with d. Residues, ends and D or L forms follow the SMILES beside them. *: point of attachment. Tyr(3-Cl) = N[C@@H](Cc1ccc(O)c(Cl)c1)C(=O)O; Benzoyl(3,5-Cl2) = O=C(c1cc(Cl)cc(Cl)c1)*; Lys(Et2) = CCN(CC)CCCC[C@H](N)C(=O)O; Gly(cPent) = N[C@H](C(=O)O)C1CCCC1; NH(propargyl) = C#CCN*

Sequence of Glycogen synthase kinase-3 beta (Homo sapiens) (P49841 whole entry, looked up): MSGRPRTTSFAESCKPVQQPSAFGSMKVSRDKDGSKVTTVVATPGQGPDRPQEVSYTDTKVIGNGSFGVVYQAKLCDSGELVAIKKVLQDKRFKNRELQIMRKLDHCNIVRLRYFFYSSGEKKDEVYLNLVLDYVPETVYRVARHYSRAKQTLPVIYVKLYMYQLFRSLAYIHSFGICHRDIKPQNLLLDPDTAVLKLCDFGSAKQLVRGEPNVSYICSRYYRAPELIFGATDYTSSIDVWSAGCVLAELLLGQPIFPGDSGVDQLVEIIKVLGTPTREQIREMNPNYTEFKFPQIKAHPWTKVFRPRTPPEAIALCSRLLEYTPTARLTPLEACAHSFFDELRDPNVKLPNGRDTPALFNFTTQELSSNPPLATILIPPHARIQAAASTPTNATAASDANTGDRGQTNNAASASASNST
Sequence of Mitogen-activated protein kinase 1 (Homo sapiens) (P28482 whole entry): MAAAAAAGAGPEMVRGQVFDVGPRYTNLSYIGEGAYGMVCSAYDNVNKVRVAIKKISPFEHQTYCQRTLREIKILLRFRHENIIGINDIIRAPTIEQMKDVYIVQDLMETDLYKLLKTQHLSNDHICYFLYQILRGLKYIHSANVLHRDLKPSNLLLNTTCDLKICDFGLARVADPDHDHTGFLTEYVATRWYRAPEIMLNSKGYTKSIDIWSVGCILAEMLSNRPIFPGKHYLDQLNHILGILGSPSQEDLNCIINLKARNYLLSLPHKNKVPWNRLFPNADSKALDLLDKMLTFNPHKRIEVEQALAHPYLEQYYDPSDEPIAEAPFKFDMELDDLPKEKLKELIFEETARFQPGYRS
Sequence of Tyrosine-protein kinase ABL1 (Homo sapiens) (P00519 whole entry): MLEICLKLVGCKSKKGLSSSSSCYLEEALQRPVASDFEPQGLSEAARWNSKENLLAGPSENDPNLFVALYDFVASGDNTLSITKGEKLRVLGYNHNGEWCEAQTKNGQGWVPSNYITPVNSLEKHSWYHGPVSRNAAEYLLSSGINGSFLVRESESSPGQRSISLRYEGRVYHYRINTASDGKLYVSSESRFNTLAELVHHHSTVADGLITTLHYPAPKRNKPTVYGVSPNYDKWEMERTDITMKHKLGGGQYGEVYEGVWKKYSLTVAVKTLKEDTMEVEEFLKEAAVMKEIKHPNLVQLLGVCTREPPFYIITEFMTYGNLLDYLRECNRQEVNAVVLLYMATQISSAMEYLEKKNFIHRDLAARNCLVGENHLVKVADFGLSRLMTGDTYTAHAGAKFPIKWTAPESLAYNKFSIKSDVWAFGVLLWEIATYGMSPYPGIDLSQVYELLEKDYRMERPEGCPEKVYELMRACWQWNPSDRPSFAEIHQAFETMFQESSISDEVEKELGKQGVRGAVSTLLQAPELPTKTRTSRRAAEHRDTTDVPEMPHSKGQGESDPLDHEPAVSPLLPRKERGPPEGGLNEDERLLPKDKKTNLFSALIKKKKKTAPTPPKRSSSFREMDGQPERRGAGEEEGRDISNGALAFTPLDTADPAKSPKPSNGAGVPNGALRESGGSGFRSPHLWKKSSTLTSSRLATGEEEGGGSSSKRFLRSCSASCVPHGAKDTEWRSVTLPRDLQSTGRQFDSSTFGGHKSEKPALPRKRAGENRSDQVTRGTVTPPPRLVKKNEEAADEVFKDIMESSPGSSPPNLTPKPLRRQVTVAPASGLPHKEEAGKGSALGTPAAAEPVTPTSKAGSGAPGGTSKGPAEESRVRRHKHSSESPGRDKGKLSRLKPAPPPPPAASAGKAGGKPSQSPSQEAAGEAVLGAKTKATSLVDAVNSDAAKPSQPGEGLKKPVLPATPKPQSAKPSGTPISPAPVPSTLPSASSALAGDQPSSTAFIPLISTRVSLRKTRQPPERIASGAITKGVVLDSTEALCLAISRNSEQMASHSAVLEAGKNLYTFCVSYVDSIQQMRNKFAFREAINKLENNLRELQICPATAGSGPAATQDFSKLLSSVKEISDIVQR
Sequence of Casein kinase I isoform delta (Homo sapiens) (P48730 whole entry, looked up, canonical isoform): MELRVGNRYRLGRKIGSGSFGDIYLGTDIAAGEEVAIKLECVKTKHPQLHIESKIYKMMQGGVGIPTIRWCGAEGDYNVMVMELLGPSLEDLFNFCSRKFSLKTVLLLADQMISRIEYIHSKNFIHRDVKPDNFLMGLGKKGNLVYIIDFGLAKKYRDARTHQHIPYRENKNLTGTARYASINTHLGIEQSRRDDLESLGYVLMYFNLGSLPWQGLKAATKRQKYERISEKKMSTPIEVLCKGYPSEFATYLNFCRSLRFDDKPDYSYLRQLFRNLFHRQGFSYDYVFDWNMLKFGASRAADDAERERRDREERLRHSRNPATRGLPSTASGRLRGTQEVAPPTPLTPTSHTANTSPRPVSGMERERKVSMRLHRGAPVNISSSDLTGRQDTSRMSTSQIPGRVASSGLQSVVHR

Regarding `CC(=O)N[C@@H](CC(=O)O)C(=O)N[C@@H](CCC(=O)O)C(=O)N[C@H](C(=O)N[C@H](C=O)CC(=O)O)C(C)C`, the ΔTm was -0.28 °C in experiment [1]; -1.5 °C in experiment [2]; -0.58 °C in experiment [3]; -0.17 °C in experiment [4]; -0.28 °C in experiment [5]; -0.74 °C in experiment [6]. Further, the ΔTm was -1.77 °C in experiment [7] and -1.09 °C in experiment [8].

For the molecule `O=c1cc(-c2ccc(O)cc2)oc2c(CN3CCN(Cc4cccs4)CC3)c(O)cc(O)c12`, the ΔTm in experiment [1] is 2.39 °C; in experiment [2], -1.3 °C; in experiment [3], 1.5 °C; in experiment [4], -0.79 °C; in experiment [5], 2.99 °C; in experiment [6] it was -1.64 °C. Further, the figures for the ΔTm in experiment [7] and in experiment [8] were 3.95 °C and 2.2 °C, respectively.

As to `C=CC(=O)Nc1cccc(-c2c[nH]cc2CN(C)CCN)c1`, the ΔTm is 0.53 °C in experiment [1]; -1.27 °C in experiment [2]; 0.4 °C in experiment [3]; -0.04 °C in experiment [4]; -1.22 °C in experiment [5]; 0.08 °C in experiment [6]. For the same molecule, the shift in melting temperature (ΔTm) was -0.37 °C in experiment [7] and -1.19 °C in experiment [8].

On to `N=C(N)SCc1ccc(CN2C(=O)C(=O)c3cc(Br)cc(Br)c32)cc1`, for which the ΔTm is -4.26 °C in experiment [1]; -11.4 °C in experiment [2]; 0 °C in experiment [3]; -2.52 °C in experiment [4]; -2.8 °C in experiment [5]; -1.76 °C in experiment [6]. In addition, the ΔTm in experiment [7] was -5.55 °C; in experiment [8], 0 °C.

Turning to `CN(CC[C@@H](Oc1ccc(-c2ccccc2)cc1)c1ccc(F)cc1)CC(=O)O`, the ΔTm is 0.28 °C in experiment [1]; -0.22 °C in experiment [2]; -0.22 °C in experiment [3]; 0.15 °C in experiment [4]; -0.98 °C in experiment [5]; 0.32 °C in experiment [6]. Besides, the figures for the ΔTm in experiment [7] and in experiment [8] were -1.2 °C and 2.77 °C, respectively.

With `C#CCNC(=O)[C@H](CO)NC(=O)[C@H](CCCCN(CC)CC)NC(=O)[C@@H](NC(=O)[C@@H](NC(=O)[C@H](Cc1ccc(O)c(Cl)c1)NC(=O)c1cc(Cl)cc(Cl)c1)C1CCCC1)[C@@H](C)CC` ({Benzoyl(3,5-Cl2)}-[Tyr(3-Cl)][Gly(cPent)]I[Lys(Et2)]S-{NH(propargyl)}), the ΔTm in experiment [1] is 0.75 °C; in experiment [2], -3.03 °C; in experiment [3], 0.1 °C; in experiment [4] it was 0.08 °C; in experiment [5], -0.72 °C; in experiment [6] it was 0.49 °C. Further, the ΔTm in experiment [7] was -2.28 °C; in experiment [8], 0 °C.

In the case of `C=CCn1c(N[C@@H]2C[C@H](c3ccc(OCc4ccccc4)cc3)CN(C)C2)nc2cc[nH]c2c1=O`, the shift in melting temperature (ΔTm) is 0.69 °C in experiment [1]; 0.73 °C in experiment [2]; -0.03 °C in experiment [3]; -0.36 °C in experiment [4]; -0.88 °C in experiment [5]; 0.13 °C in experiment [6]. For the same molecule, the ΔTm in experiment [7] was -1.6 °C; in experiment [8] it was 0.04 °C.

As for `O=C(Nc1c[nH]nc1C(=O)NC1CCNCC1)c1cc(F)cc(F)c1`, the ΔTm in experiment [1] is 0.13 °C; in experiment [2] it was -1.86 °C; in experiment [3], 1.26 °C; in experiment [4], 1.02 °C; in experiment [5], 13.9 °C; in experiment [6], -0.13 °C. In addition, the ΔTm in experiment [7] was -0.72 °C; in experiment [8] it was -0.9 °C.

On to `Cc1cc(N2C[C@@H](C)N[C@@H](C)C2)ncc1-c1ccc(-c2nc3c(ccn3C)c(=O)[nH]2)cc1`, for which the ΔTm is 1.3 °C in experiment [1]; -0.52 °C in experiment [2]; 0.78 °C in experiment [3]; 0.59 °C in experiment [4]; 0.66 °C in experiment [5]; 0.08 °C in experiment [6]. Also, the thermal shift (ΔTm) in experiment [7] is -1.4 °C; in experiment [8], 0.61 °C.

Consider `O=C(c1cc(Cc2n[nH]c(=O)c3ccccc23)ccc1F)N1CCN(C(=O)C2CC2)CC1`, for which the ΔTm in experiment [1] was 0.22 °C; in experiment [2], 15.7 °C; in experiment [3], 0.66 °C; in experiment [4], -0.42 °C; in experiment [5] it was -4.34 °C; in experiment [6] it was 0.4 °C. The ΔTm is -2.14 °C in experiment [7] and -1.81 °C in experiment [8].

Turning to `CCC[C@@H]1CNCc2c1[nH]c(=O)c(C#N)c2N1CCC2(CC1)CC2`, the ΔTm in experiment [1] was 0.32 °C; in experiment [2] it was -1.86 °C; in experiment [3], 0.24 °C; in experiment [4] it was 0.29 °C; in experiment [5], 0.07 °C; in experiment [6] it was -0.21 °C. Further, the ΔTm in experiment [7] is -0.58 °C; in experiment [8] it was -0.85 °C.

What is called ΔTm is the shift of the melting midpoint relative to a reference.

The values are drawn from ChEMBL document CHEMBL5724796, “Tm Shift (DSF) assay results for EUbOPEN Chemogenomics Library” (2024).
